Composite z-score data for 6 molecules are collected here from PubChem BioAssay.

The structures appear in SMILES notation.

In this assay the target is Dickkopf-related protein 1 (Homo sapiens) (UniProt O94907). The experiment in a line: DKK1 binders on small-molecule microarrays, primary screen, biochemical, small-molecule microarray, 635 nm fluorescence scan (AID 1106).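 Further: score merges emission near 667 nm with signal to noise over three replicate slides.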 Particulars: DKK1 binding, higher = more signal.
Sequence of Dickkopf-related protein 1 (Homo sapiens) (O94907 whole entry, looked up): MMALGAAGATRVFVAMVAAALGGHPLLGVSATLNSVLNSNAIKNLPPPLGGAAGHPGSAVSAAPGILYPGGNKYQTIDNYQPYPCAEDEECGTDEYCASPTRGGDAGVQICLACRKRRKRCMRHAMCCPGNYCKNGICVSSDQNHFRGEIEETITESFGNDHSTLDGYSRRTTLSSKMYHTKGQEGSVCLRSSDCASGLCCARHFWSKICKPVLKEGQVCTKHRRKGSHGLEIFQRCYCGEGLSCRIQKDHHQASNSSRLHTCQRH
In turn, `COC(=O)c1cccc([C@H]2OC(=CC(=O)OC(C)C)C[C@@H](c3cccc(C(=O)OC)c3)O2)c1` registered a composite z-score of 0.34.
To `C=CC[C@]1(C(=O)NCC(O)CO)COC(c2ccc(OCCCO)cc2)=N1` (stereo partly specified) belongs -0.463.
With `COC(=O)[C@@]1(Cc2ccccc2)[C@H]2c3cc(C(=O)N(C)C)n(Cc4ccc(C(F)(F)F)nc4)c3C[C@H]2CN1C(=O)c1ccccc1` the figure was -0.547; with `CCCNC(=O)[C@@]1(c2ccc([N+](=O)[O-])cc2)CC(=O)N(C(C)C)[C@@H]1c1ccc(CO)cc1`, -0.695; with `C[C@@H]1NC(=O)C([C@@H](C)OCc2ccccc2)NC(=O)[C@@]23C(=O)N[C@@H](Cc4ccccc4)C2[C@H](C)[C@@]2(C)O[C@H]2C3/C=C/C/C=C\CNC1=O` (stereo partly specified), 0.382.
Molecule `CCOC(=O)C1=C[C@@H](C(C)(C)C)N(S(=O)(=O)c2ccc(C)cc2)[C@H]1c1ccc(C#N)cc1` yielded a composite z-score of 0.512.
